Set-up in all cases: scale not given: direction of the effect not stated beside the values
Test [1] concerns the target Protein translocase subunit SecA (Escherichia coli (strain K12)) (UniProt P10408). Nature of the test: Assay to Identify E. coli SecA ATPase Inhibitors. The test is classed as functional. Particulars: 30 µM.
Test [2] has as its target T1, Ubiquitin-activating enzyme e1, putative (Leishmania donovani (strain BPK282A1)) (UniProt E9BSI1).
T1 sequence (whole entry): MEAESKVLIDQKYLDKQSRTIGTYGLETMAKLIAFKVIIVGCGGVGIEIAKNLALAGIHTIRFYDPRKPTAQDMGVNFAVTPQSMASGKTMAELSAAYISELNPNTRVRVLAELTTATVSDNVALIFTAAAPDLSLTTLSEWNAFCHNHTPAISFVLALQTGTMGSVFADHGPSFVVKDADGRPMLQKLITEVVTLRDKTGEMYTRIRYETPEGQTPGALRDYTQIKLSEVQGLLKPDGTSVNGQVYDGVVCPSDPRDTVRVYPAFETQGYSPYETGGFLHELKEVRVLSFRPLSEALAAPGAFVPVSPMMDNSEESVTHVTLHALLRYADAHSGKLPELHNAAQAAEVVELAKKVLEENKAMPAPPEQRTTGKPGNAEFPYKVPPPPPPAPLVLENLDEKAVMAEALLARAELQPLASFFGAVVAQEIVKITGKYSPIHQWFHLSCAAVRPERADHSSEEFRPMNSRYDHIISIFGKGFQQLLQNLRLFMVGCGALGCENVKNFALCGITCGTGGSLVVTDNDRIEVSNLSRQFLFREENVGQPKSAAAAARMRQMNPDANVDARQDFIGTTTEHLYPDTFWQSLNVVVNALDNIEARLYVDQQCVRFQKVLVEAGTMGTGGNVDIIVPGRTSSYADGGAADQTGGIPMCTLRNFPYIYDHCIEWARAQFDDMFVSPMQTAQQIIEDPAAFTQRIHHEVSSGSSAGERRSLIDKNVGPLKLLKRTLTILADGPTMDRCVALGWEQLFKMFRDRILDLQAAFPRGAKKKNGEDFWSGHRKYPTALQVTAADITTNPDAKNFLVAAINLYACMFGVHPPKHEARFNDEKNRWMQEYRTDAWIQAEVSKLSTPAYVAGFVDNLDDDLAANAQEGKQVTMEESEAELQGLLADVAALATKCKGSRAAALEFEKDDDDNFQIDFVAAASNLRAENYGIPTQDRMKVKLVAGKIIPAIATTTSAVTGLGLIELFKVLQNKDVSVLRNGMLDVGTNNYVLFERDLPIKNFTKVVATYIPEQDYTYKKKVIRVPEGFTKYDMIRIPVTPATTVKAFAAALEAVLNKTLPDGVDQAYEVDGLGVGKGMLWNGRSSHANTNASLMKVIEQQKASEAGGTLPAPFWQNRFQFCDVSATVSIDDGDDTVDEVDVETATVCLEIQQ
Nature of the test: Leishmania donovani Ubiquitin Activating Enzyme (LdE1). In kind it is functional. Particulars: 30 µM.

Test [3] concerns the target T2, Aspartate--tRNA(Asp/Asn) ligase (Mycobacterium tuberculosis (strain ATCC 25618 / H37Rv)) (UniProt P9WFW3). Further: in the data most compounds retested in dose-response had high values.
T2 sequence (whole entry): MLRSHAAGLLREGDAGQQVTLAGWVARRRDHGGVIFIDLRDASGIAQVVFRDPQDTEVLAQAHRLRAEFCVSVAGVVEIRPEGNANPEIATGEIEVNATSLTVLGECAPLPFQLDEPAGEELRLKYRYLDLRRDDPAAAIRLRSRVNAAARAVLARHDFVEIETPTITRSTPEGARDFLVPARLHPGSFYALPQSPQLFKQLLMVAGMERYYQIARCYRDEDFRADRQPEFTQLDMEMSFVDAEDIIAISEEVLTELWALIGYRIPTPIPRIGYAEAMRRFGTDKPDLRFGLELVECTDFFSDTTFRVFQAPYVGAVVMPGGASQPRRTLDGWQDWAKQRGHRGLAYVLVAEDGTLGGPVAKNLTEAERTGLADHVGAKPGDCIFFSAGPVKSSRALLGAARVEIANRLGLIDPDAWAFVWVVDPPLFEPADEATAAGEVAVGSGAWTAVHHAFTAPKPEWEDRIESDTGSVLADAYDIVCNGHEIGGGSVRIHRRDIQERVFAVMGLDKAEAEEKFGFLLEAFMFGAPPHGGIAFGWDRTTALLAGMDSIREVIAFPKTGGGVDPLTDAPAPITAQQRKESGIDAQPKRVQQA
As to the kind of experiment: Assay for Asp RNA synthetase-1 from Mycobacterium tuberculosis. The test is classed as functional. Particulars: 30 µM.

In test [4] the target is Sialic acid-binding Ig-like lectin 9 (Homo sapiens) (UniProt Q9Y336). Nature of the test: Hs-Siglec9 ALPHAscreen SOP 20170721. Particulars: 10 µM.
Chain of Sialic acid-binding Ig-like lectin 9 (Homo sapiens) (Q9Y336 whole entry): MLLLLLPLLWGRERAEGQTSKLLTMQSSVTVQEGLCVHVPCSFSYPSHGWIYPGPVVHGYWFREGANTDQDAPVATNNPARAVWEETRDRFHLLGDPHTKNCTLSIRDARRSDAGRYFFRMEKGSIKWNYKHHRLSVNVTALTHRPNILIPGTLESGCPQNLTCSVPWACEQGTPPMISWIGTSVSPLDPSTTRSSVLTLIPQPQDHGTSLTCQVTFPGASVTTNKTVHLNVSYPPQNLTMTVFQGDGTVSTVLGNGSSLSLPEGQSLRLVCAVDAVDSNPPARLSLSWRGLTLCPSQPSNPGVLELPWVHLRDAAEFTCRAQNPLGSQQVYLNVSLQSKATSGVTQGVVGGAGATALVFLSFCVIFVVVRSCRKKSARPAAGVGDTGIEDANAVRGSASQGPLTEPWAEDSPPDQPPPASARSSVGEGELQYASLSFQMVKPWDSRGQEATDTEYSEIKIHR
In the next test the test system is Trypanosoma cruzi. Nature of the test: Trypanosoma cruzi phosphomannomutase and mannose-1-phosphate guanylyltransferase assay. The test is classed as functional. The conditions noted are these: 10 µM.
In test [5] the target is T3, Arginase-2, mitochondrial (Homo sapiens) (UniProt P78540).
T3 sequence (whole entry): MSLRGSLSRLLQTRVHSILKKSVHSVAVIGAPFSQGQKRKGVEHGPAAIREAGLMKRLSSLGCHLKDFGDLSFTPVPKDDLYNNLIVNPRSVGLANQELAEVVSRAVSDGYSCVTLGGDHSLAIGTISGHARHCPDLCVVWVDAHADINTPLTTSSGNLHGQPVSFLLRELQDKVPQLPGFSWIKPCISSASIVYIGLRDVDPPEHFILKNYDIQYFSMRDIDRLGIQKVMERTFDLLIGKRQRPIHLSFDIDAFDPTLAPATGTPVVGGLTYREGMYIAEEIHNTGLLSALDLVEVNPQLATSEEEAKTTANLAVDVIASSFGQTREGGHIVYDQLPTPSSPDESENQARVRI
As to the kind of experiment: in vitro enzyme assay to detect the production of urea directly proportional to the activity of Arginase II. Further: in the data most compounds retested in dose-response had high values. In kind it is functional. The conditions noted are these: 33.3 µM.

The target of test [6] is T4, Proteasome subunit beta (Trypanosoma cruzi) (UniProt O96673).
T4 sequence (whole entry): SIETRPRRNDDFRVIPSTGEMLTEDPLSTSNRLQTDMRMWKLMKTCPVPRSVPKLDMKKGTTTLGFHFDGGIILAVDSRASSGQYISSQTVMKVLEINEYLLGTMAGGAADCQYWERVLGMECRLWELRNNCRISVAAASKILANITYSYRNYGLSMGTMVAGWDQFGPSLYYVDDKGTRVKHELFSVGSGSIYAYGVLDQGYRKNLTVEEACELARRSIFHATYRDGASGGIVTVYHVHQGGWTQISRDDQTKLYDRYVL
As to the kind of experiment: Trypanosoma cruzi proteasome chymotrypsin-like activity (TcProtChymo) assay. Further: in the data most compounds retested in dose-response had high values. Particulars: 9.37 µM. In kind it is functional.

The species entered for the next test is Homo sapiens. Nature of the test: To identify inhibition of the IFN signalling (Jak-Stat) pathway via expression of an eGFP reporter gene under the control of an IFN-stimulated response element (ISRE) containing MxA promoter. In kind it is functional. Particulars: 30 µM. On the technique in general: In a reporter assay the amount or activity of a reporter protein is the signal.

The target in test [7] is Shiga toxin 2 (Escherichia coli O157:H7) (UniProt P09385+P09386). As to the kind of experiment: E. coli 0.157:H7 Shiga Toxin SOP - stx2 screening assay. In kind it is functional. The conditions noted are these: 30 µM.
The target of test [8] is T5, Tyrosyl-tRNA synthetase, putative (Trypanosoma cruzi (strain CL Brener)) (UniProt Q4DSP6).
T5 sequence (whole entry): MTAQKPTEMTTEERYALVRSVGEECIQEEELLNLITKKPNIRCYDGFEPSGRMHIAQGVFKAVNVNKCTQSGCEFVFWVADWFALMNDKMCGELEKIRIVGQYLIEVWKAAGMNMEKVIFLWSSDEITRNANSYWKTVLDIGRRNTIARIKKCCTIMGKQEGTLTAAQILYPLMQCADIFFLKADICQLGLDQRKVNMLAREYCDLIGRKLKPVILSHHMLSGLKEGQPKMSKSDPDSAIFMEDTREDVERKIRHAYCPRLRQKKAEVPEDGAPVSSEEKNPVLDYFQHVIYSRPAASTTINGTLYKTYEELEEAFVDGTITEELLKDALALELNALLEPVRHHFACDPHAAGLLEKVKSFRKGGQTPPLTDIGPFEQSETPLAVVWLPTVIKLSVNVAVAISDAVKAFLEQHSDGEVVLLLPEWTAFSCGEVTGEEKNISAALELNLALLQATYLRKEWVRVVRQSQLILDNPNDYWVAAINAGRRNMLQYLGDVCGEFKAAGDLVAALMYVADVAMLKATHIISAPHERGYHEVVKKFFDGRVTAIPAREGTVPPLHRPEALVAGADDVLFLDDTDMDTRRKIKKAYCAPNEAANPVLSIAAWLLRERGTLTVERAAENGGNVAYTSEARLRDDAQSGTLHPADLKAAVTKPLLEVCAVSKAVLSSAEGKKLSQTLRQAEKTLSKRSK
As to the kind of experiment: Trypanosoma cruzi tyrosyl tRNA synthetase (TcYRS) _High Tyrosine SOP. Further: in the data most compounds retested in dose-response had high values. In kind it is functional. The conditions noted are these: 30 µM.

For test [9], the target named is T5, Tyrosyl-tRNA synthetase, putative (Trypanosoma cruzi (strain CL Brener)). As to the kind of experiment: Trypanosoma cruzi tyrosyl tRNA synthetase (TcYRS) SOP. Particulars: 30 µM. The test is classed as functional.
Test [10] deals with Chromo domain-containing protein 1 (Saccharomyces cerevisiae (strain ATCC 204508 / S288c) (Baker's yeast)) (UniProt P32657). As to the kind of experiment: ScCHD-1 Enzyme Inhibition Assay. Further: in the data most compounds retested in dose-response had high values. In kind it is functional. The conditions noted are these: 30 µM.
Chain of Chromo domain-containing protein 1 (Saccharomyces cerevisiae (strain ATCC 204508 / S288c) (Baker's yeast)) (P32657 whole entry, the tested form may be a part): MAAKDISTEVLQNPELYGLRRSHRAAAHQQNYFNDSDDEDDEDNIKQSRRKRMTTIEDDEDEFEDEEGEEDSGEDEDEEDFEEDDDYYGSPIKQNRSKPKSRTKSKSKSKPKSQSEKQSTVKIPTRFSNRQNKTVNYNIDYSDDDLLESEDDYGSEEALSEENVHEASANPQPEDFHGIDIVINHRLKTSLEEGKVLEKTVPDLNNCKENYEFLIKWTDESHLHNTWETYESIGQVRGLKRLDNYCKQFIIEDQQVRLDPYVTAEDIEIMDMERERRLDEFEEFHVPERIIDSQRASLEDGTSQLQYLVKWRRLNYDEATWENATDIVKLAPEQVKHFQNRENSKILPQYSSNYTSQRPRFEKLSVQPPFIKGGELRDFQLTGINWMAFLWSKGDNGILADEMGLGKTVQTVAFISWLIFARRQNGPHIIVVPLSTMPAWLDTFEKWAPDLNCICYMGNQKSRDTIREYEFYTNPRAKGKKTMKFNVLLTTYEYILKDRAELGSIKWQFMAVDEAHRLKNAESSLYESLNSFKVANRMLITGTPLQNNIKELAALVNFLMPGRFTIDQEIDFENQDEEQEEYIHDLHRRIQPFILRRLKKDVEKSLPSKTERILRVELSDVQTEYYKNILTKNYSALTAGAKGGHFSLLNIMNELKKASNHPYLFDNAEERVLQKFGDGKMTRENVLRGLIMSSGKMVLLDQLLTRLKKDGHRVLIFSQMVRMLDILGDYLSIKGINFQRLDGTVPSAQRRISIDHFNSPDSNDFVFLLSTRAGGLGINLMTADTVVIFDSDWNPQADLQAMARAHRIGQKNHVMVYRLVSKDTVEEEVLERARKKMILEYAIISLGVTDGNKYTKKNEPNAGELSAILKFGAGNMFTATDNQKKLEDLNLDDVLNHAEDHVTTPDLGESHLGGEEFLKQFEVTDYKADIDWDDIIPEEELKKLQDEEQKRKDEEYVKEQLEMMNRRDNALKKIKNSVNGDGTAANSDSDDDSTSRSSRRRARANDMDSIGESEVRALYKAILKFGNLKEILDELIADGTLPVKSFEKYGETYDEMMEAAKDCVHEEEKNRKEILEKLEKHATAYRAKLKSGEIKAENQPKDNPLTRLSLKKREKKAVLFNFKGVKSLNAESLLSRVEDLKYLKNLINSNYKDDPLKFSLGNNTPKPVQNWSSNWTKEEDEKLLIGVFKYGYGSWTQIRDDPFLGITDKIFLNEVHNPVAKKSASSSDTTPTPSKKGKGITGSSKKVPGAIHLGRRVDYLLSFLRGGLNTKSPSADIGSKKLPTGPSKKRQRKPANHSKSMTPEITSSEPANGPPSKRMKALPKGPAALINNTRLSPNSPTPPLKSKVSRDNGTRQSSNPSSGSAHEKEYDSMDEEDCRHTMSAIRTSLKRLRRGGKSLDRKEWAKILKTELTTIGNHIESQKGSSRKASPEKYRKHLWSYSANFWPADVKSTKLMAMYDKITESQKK

Consider six compounds from ChEMBL document CHEMBL3988442, “University of Dundee, Small-Polar-MMV Screening Library” (2021).

For some of these results: Results with a measured potency or affinity are listed apart.

Chain of Protein translocase subunit SecA (Escherichia coli (strain K12)) (P10408 whole entry): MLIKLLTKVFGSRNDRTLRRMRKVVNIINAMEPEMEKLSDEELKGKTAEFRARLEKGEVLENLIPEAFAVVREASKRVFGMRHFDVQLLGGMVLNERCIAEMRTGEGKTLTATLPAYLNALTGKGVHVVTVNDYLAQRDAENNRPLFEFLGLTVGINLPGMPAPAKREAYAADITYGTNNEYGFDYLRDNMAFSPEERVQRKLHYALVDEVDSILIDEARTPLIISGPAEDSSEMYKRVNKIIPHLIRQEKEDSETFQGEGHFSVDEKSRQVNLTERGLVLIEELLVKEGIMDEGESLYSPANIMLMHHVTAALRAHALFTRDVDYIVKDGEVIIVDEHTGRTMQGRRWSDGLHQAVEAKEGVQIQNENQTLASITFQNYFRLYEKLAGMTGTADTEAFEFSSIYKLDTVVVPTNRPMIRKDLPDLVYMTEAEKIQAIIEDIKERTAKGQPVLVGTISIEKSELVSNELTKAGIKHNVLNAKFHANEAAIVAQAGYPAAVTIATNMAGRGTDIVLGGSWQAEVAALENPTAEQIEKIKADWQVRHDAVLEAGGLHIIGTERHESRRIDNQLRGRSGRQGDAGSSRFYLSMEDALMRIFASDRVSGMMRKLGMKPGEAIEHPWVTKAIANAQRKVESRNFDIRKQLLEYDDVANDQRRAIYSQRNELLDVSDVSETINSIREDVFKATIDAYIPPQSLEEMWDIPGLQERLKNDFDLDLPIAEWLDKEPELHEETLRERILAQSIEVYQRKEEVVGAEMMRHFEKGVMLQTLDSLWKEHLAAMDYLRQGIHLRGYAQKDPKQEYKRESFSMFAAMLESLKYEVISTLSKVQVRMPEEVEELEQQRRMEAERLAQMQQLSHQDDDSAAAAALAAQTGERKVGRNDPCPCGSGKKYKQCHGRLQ

For `Cn1cc(CN2C[C@@H]3[C@@H](C2)OCC(=O)N3Cc2ccncc2)cn1`, the Percent Effect in test [1] is -5.79%; in test [2], 3.9%; in test [3] it was 4.5%; in test [4] it was -1.61%; in the test with Trypanosoma cruzi it was 1.07%; in test [5] it was 0.81%. For the same compound, the Percent Effect was 15.8% in test [6]; 8.18% in the test listed under Homo sapiens; 1.35% in test [7]; -0.526% in [8]; 17.9% in test [9]; 0.0412% in [10].

Consider `CN(C)CCn1c(=O)oc2ccc(NC(=O)c3cc(Cl)c[nH]3)cc21`, for which the Percent Effect in test [3] was determined as 5.07%.

Turning to `CCC(O)CN1CCN(C(=O)Cc2cc(Cl)ccc2OC)CC1` (stereo unspecified), the Percent Effect is 1.11% in test [1]; 13% in test [2]; -1.9% in test [3]; 12.1% in test [4]; -1.31% with Trypanosoma cruzi; -3.89% in test [5]. In addition, the Percent Effect in [6] was 4.04%; in the test listed under Homo sapiens, 13.4%; in test [7] it was -9.78%; in test [8], 4.9%; in [9], 21.2%; in [10], -7%.

Take `COCCN1C[C@@H]2CN(Cc3cccc(C)n3)C[C@@H]2C1=O`: the Percent Effect in test [1] was -2.33%; in test [2], -1.3%; in test [3], 1.39%; in [4] it was 0.23%; with Trypanosoma cruzi, -24.2%; in [5] it was 2.28%. The Percent Effect in [6] is 16.1%; in the test listed under Homo sapiens, 1.2%; in [7], -2.04%; in [8], 7.73%; in test [9], 12.5%; in test [10], -8.2%.

In the case of `COCC(=O)N1C[C@@H]2OCCN(Cc3c(C)noc3C)[C@@H]2C1`, the Percent Effect in test [1] is -1.15%; in test [2], 1.3%; in test [3], -3.8%; in test [4], -1.81%; in the test with Trypanosoma cruzi, 3.02%; in [5], 17%. For the same compound, the Percent Effect in test [6] is 27.1%; in the test filed under Homo sapiens it was 5.87%; in test [7] it was -14.3%; in test [8], 5.79%; in test [9], 10.3%; in [10] it was 24%.

Turning to `Cc1noc(C)c1CN1CCCC2(CCN(C(=O)NC3CC3)C2)C1` (stereo unspecified), the Percent Effect was -2.63% in test [1]; 22.1% in test [2]; 0.865% in [3]; -1.1% in test [4]; -3.94% in the test on Trypanosoma cruzi; 5.94% in test [5]. For the same compound, the Percent Effect in test [6] is 17.2%; in the test listed under Homo sapiens, 16.8%; in [7], -1.92%; in [8], 13.5%; in test [9] it was 15%; in test [10], -10.3%.
